Sampled rows, rich in hits. Any-hit rate of the full collection: about 2.6%.
PABP1 MLLE inh: inhibitors of PABP1 MLLE–PAM2 peptide binding, primary screen, biochemical, fluorescence polarization, FITC-PAM2, GST-MLLE. inhibition, % at 20 µM. hit rate 0.36% among 360,000. Polyadenylate-binding protein 1 (Homo sapiens), P11940; in the data active = inhibition above about 35%, passing the limit was not always enough
eIF4H FP inh: human eIF4H binding inhibitors, primary screen, translation initiation inhibitor project, biochemical, uHTS, fluorescence polarization. Eukaryotic translation initiation factor 4H (Homo sapiens), Q15056. eIF4H fluorescence polarization binding assay. inhibition, % at 35 µM. hit rate 0.94% among 290,000;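 also: calls also rest on retests at 20 µM and on dose response follow-up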
PABP FP inh: PABP poly(A) RNA binding inhibitors, primary screen, biochemical, fluorescence polarization, uHTS | inhibition, % at 35 µM | hit rate 1% among 290,000;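 also: calls also rest on retests at 20 µM and on dose response follow-up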
PHOSPHO1 block: PubChem AID 1565. Phosphoethanolamine/phosphocholine phosphatase (Homo sapiens), Q8TCT1. recombinant PHOSPHO1, absorbance phosphatase assay. inhibition, % at 13.3 µM. hit rate 1.1% among 290,000; in the data active = inhibition above about 60%
Target sequence (Q8TCT1 whole entry, looked up): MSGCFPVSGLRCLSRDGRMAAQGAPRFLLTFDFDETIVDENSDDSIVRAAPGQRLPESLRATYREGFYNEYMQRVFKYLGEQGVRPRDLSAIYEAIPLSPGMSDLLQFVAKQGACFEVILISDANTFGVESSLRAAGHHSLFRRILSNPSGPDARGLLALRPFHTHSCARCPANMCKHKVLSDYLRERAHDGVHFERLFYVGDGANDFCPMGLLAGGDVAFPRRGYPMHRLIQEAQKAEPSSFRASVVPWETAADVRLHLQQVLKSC
CRFR2-BP antag: antagonists of CRF-BP/CRF-R2 complex, primary screen, cell-based, HEK293, calcium dye fluorescence, uHTS; CRF-induced calcium fluorescence; AID 588475, 2011; hit rate 0.59% among 350,000; inhibition, % at 11.8 µM;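 active = inhibition of the ligand-induced calcium signal above about 50% at the single tested concentration, limit read from the data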
A number is an active result; . = inactive; ? = inconclusive; / = no result shown; + = active, no number; ! = a repeat was not active. Unless noted, no rule for the calls is given here.

SMILES	PABP1 MLLE inh	eIF4H FP inh	PABP FP inh	PHOSPHO1 block	CRFR2-BP antag
COc1cc(/C=C/C(=O)c2c(O)n(CCc3ccccc3)c(=O)[nH]c2=O)ccc1O	.	.	.	.	.
CCOc1ccc2nc(N=Nc3c(O)[nH]c(=S)[nH]c3=O)sc2c1	.	.	.	.	.
CN1C(=O)NC(=O)[C@]2(Cc3ccccc3N3CCN(c4ccccc4)CC32)C1=O (some centres undefined)	.	.	.	65	.
COc1ccc(CN(CCc2c[nH]c3ccccc23)Cc2ccc(OC)cc2)cc1	.	/	/	/	63
CCOCCCn1c(N)c(C(=O)Nc2sc3c(c2C(=O)OC)CCCC3)c2nc3ccccc3nc21	.	?	.	.	.
O=C(NC1CCCCC1)N1Cc2cc(-c3ccccc3)ccc2-n2nncc2C1	.	/	/	/	/
Clc1cnc(Oc2ccc(Oc3ncc(Cl)cc3Cl)cc2)c(Cl)c1	.	.	.	.	72
COc1ccc(Cn2c(O)c(/C=N/NC(=O)c3ccncc3)c(=O)[nH]c2=O)cc1	.	.	.	.	.
O=C1NC(=O)[C@]2(Cc3ccccc3N3CCN(c4ccccc4)CC32)C(=O)N1Cc1ccccc1 (some centres undefined)	.	.	.	72	.
CCCCn1c(O)c(C(C)=NC(C)c2ccccc2)c(=O)[nH]c1=O (centres undefined)	.	+	59	.	.
Oc1c(Cl)c(Cl)c(Cl)c(Cl)c1Cl	.	/	/	/	54
COC(=O)C1=Nc2ccccc2/C1=C\c1c(O)n(C)c(=O)n(C)c1=O	.	.	18	.	.
O=C(c1ccc(Cl)cc1)N1CCC2(CC1)OCCO2	.	.	.	/	.
Cc1ccc(NC(=O)CN2C(=O)CN=C(c3ccccc3)c3cc(Cl)ccc32)cc1	.	.	.	.	.
C=CC1CN2CCC1CC2C(O)c1ccnc2ccccc12 (centres undefined)	.	/	/	/	.
C=C1[C@H]2CC[C@H]3[C@]4(C)C[C@H](O[C@H]5O[C@H](CO)[C@@H](OS(=O)(=O)O)[C@H](OS(=O)(=O)O)[C@H]5OC(=O)CC(C)C)C[C@@H](C(=O)O)[C@H]4CC[C@]3(C2)[C@H]1O	.	/	/	/	.
Nc1cc(Cl)c2nonc2c1[N+](=O)[O-]	.	.	.	.	58
CCc1cccc(C)c1NC(=S)N1CC2CC(C1)c1cccc(=O)n1C2 (centres undefined)	.	.	.	.	.
CCOC(=O)c1ccc2[nH]c(-c3ccc(S(=O)(=O)F)cc3)cc(=O)c2c1	.	.	.	.	.
CCOC(=O)c1c(NC(=O)c2c(N)n(CCCOC)c3nc4ccccc4nc23)sc2c1CCCC2	.	?	71	.	.
NC(=O)OCCSc1nnc(-c2cccc(C(N)=S)c2)o1	41	.	.	.	.
ClCCOCCCl	.	/	/	/	.
CN1CCC2(CC1)C(C#N)=C(N)NC(S)=C2C#N	.	55!	active	.	.
C[C@]12CCC3C(CC[C@H]4C[C@@H](O)CC[C@]34C)C1C[C@@H](N)[C@@H]2O (some centres undefined)	.	/	/	/	.
O=[N+]([O-])c1c(Cl)c(Cl)c(Cl)c(Cl)c1Cl	.	/	/	/	.
SMILES	PABP1 MLLE inh	eIF4H FP inh	PABP FP inh	PHOSPHO1 block	CRFR2-BP antag
CCC(C)C1N=C(c2ccccc2)c2cc(Cl)ccc2N(CC(=O)NCc2ccco2)C1=O (centres undefined)	.	.	.	.	55
CC(C)(C)n1nnnc1C(c1cccs1)N1CCC2(CC1)C(=O)NCN2c1ccccc1 (centres undefined)	.	/	/	/	/
CN[C@@H]1C[C@@H](c2ccc(Cl)c(Cl)c2)c2ccccc21	/	.	.	.	/
CCOCCCN=Cc1c(O)n(Cc2ccccc2)c(=O)[nH]c1=O	.	.	.	.	.
COc1ccccc1OCCCn1cc(C=O)c2ccccc21	.	.	.	.	.
C[C@]12CCC3C(CC[C@H]4C[C@H](O)CC[C@]34C)C1C[C@H](O)[C@H]2O (some centres undefined)	.	/	/	/	.
CCCCC1(CCCC)C(=O)NC(=Nc2cccc(C)c2)NC1=O	.	.	.	.	55
CCCC1(CCC)C(=O)NC(=Nc2ccccc2)NC1=O	.	.	.	.	.
CC[n+]1c(-c2ccccc2)c2cc(N)ccc2c2ccc(N)cc21	79	/	/	/	.
O=Cc1cn(CCCOc2ccccc2)c2ccccc12	.	?	58	.	.
CC(=O)c1c(O)n(-c2cccc(Cl)c2)c(=O)[nH]c1=O (tested in a mixture with another compound)	.	112	60	.	.
COc1cccc(CNCCc2c[nH]c3ccccc23)c1	.	.	.	.	.
S=C(c1ccc(Cl)cc1)N1CCOCC1	44	.	.	62	.
O=C(CCl)Nc1nccs1	.	.	.	.	62
COc1ccccc1Cn1c(SCC(=O)C(C)(C)C)nc2cc(C(=O)N3CCC4(CC3)OCCO4)ccc2c1=O	/	.	.	.	/
COc1ccc2c3c1OC1C(O)C=CC4C(C2)[N+](C)(C)CCC341 (centres undefined)	.	.	98	.	.
Cc1ccc(N2C(=O)/C(=C/c3ccc(CN(CCC#N)S(C)(=O)=O)o3)C(=O)NC2=S)cc1	.	.	.	.	.
COc1ccc(Cn2c(O)c(/C=N/NC(=O)c3ccccc3)c(=O)[nH]c2=O)cc1	.	?	.	.	55
CCN(CC)P(=O)(NC(=O)c1cccn1C)N(CC)CC	.	4.4	?	.	.
O=c1[nH]c(=O)n(Cc2ccccc2)c(O)c1C=NCCCO	.	54	52	.	.
CC(C)(C)c1cc([N+](=O)[O-])cc(C(C)(C)C)c1O	/	.	.	.	63
O=[N+]([O-])c1cc(S(=O)(=O)c2ccc(O)c([N+](=O)[O-])c2)ccc1O	.	.	.	.	.
O=S(=O)(c1ccc(Cl)cc1)N1CC1c1ccccc1 (centres undefined)	.	.	.	.	.
O=C(O)CCn1cc(C=C2C(=O)NC(=S)NC2=O)c(-c2ccccc2)n1	42	.	.	.	.
CCCCn1c(O)c(C(CC)=NC(C)c2ccccc2)c(=O)[nH]c1=O (centres undefined)	.	.	.	.	.

Screening data deposited in PubChem by Sanford-Burnham Center for Chemical Genomics.
